Source: PubChem BioAssay (NCATS)
“And” between values parts separate entries of the source, which are not always exact repeats. Identical values can stand only once. Records with an inconclusive call do not appear. A call without a number means that no potency is given here. The source made the active and inactive calls. Unless noted, calls follow the shape of the dose curve; as a rule, active = well fitted curve in the direction sought with a large enough effect; inconclusive = small, poorly fitted or top-dose-only effect, or another doubt; inactive = no such curve, though single readings can be large; an effect the other way counts as inactive or inconclusive.

Assays:
[1] = qHTS Assay for Lipid Storage Modulators (AID 1519); conditions: Drosophila S3 cells, BODIPY lipid droplet/cell ratio, laser cytometry; measured here: lipid channel max response; cells loaded with oleic acid
Procedure, shortened: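 Cells seeded at 5,000 per well were treated with compounds over a concentration series and loaded with oleic acid (400 uM, as added). Lipid droplet fluorescence (488 nm excitation, 500-530 nm channel) was read by laser-scanning cytometry and normalized to 20 uM Triacsin C.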

[2] = target: DNA repair nuclease/redox regulator APEX1 (Homo sapiens) (UniProt P27695); test: qHTS Validation Assay for Inhibitors of the Human Apurinic/apyrimidinic Endonuclease 1 (APE1) (AID 1705;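 also: TAMRA fluorescence gain over two minutes as APE1 cuts a quenched THF abasic duplex; series mostly up to about 57 µM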)
Procedure, shortened: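 qHTS, 1536-well. APE1 + cpd 15 min RT → 50 nM TAMRA/BHQ-2 THF-abasic dsDNA substrate → kinetic fluorescence, 3 reads/60 s; delta(read3−read1) = reaction progress. No-enzyme buffer = negative control.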

[3] = Counterscreen for APE1 Inhibitors: Fluorescent Dye Displacement Validation Assay (AID 1707)
Procedure, shortened: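 Thiazole Orange displacement from dsDNA: 250 nM ThO with 50 nM TAMRA-labelled abasic-site (tetrahydrofuran) duplex in 50 mM Tris-HCl pH7.5, 50mM NaCl, 2 mM MgCl2, 0.01% Tween-20. Loss of endpoint fluorescence (ex 480 nm, em 540 nm) flags DNA binders.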

[4] = target: Endonuclease 4 (Escherichia coli (strain K12)) (UniProt P0A6C1); test: Counterscreen for APE1 Inhibitors: qHTS Validation Assay for Inhibitors of Endonuclease IV (AID 1708)
Procedure, shortened: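 2 nM enzyme was preincubated with compounds for 15 min at room temperature in 50 mM Tris-HCl pH 7.5, 50 mM NaCl, 2 mM MgCl2, 1 mM DTT, 0.01% Tween-20. 50 nM THF-abasic TAMRA/BHQ-2 duplex substrate started the reaction.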

[5] = qHTS for differential inhibitors of proliferation of Plasmodium falciparum line GB4 (AID 1816); conditions: Potency: Plasmodium falciparum GB4 proliferation inhibition;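 also: parasite growth measured after 72 h incubation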
[6] = qHTS for differential inhibitors of proliferation of Plasmodium falciparum line 3D7 (AID 1876);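 also: parasite growth measured after three days of culture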
[7] = qHTS for differential inhibitors of proliferation of Plasmodium falciparum line D10 (AID 1877);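 also: parasites grown with compound for 72 h before DNA staining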
[8] = qHTS for differential inhibitors of proliferation of Plasmodium falciparum line Dd2 (AID 1882); conditions: Potency: Plasmodium falciparum Dd2 proliferation inhibition;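 also: series mostly up to about 29 µM; compound exposure of 72 h on infected erythrocytes; nearly all actives have a fitted effect of over 65% in size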
Procedure, shortened: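 SYBR Green I DNA fluorescence read-out, ex 485/em 535 nm. Signals were normalized to 0.29 uM artemisinin and DMSO wells, then corrected using vehicle-only plates flanking each stack. Parasite growth ran 72 h in erythrocytes before lysis.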

[9] = qHTS for differential inhibitors of proliferation of Plasmodium falciparum line W2 (AID 1883); conditions: Potency: Plasmodium falciparum W2 proliferation inhibition;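 also: parasites grown with compound for 72 h before lysis and staining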
[10] = qHTS for differential inhibitors of proliferation of Plasmodium falciparum line HB3 (AID 1886); conditions: Potency: Plasmodium falciparum HB3 proliferation inhibition;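 also: parasites grown with compound for 72 h before SYBR Green readout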
[11] = qHTS Assay for Modulators of Human Peripheral Myelin Protein 22 (PMP22) Expression/Activity (AID 1967; active = well fitted curve in the direction sought with a large enough effect in the signal ratio; the % refers to the signal ratio)
Procedure, shortened: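 Luminescence ratio of Pmp22 promoter-driven green luciferase to EF-alpha-driven red luciferase, in engineered mouse MSC80 Schwann cells, served as read-out. Compounds were incubated 24h; untreated cells defined 0% Activity; curves were classified by r2, magnitude and activity.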

[12] = target: Ferritin light chain (Equus caballus) (UniProt P02791); test: qHTS Validation Assay for Identification of Novel General Anesthetics (AID 2323); also: series mostly up to about 77 µM
Procedure, shortened: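 Fluorescence at 535 nm (excitation 380 nm) reported loss of 1-AMA binding to horse-spleen apoferritin (10 uM) in PBS with 50% saturated 1-aminoanthracene, after 10 min room-temperature incubation with compound; values from Hill fits of normalized response.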

[13] = target: ATP-dependent DNA helicase Q1 (Homo sapiens) (UniProt P46063); test: qHTS Validation Assay for Inhibitors of RecQ-Like Dna Helicase 1 (RECQ1) (AID 2353)
Procedure, shortened: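 50 nM RECQ1T1 preincubated 15 min with compound in Tris pH 8.0 buffer with MgCl2, DTT, Tween-20 and 2.5 ug/ml poly(dI-dC); started with 200 nM TAMRA/BHQ-2 forked duplex and 2 mM ATP. Unwinding read as fluorescence (525/598 nm), two reads 2 h apart.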

[14] = Validation screen for small molecules that induce DNA re-replication in MCF 10A normal breast cells (AID 463097); also: nearly all actives have a fitted effect of over 60% in size
Procedure, shortened: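 Image-based qHTS: normal breast cells are incubated with compound for 48 hr, stained with Hoechst, and scanned for total nuclear fluorescence. Compounds raising the fraction of nuclei with elevated DNA content count as re-replication inducers.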

[15] = Quantitative high throughput screen for delayed death inhibitors of the malarial parasite plastid, 96 hour incubation (AID 488745); also: series mostly up to about 29 µM; nearly all actives have a fitted effect of over 70% in size
Procedure, shortened: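 P. falciparum carrying an integrated firefly luciferase reporter, grown in erythrocytes (2% hematocrit, 0.1% parasitemia final) in RPMI 1640/0.5% Albumax, was exposed to compound for 96 h (two generations) at 37 C, 5% CO2. Luminescence decrease indicated growth inhibition.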

[16] = Quantitative high throughput screen for delayed death inhibitors of the malarial parasite plastid, 48 hour incubation (AID 488752); also: nearly all actives have a fitted effect of over 65% in size
Procedure, shortened: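 Erythrocytes infected with P. falciparum carrying an integrated firefly luciferase reporter (2% hematocrit, 0.1% parasitemia final) were exposed to compounds in RPMI 1640/0.5% Albumax for 48 h at 37 C, 5% CO2. Growth inhibition was scored as reduced luminescence.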

[17] = target: M-phase phosphoprotein 8 (Homo sapiens) (UniProt Q99549); test: qHTS Validation Assay for Inhibitors for MPP8 Chromodomain Interactions with Methylated Histone Tails (AID 488949);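 also: 50 nM MPP8 with 50 nM peptide preformed then compounds added for 30 min; AlphaScreen signal from MPP8 chromodomain bound to biotinylated H3K9me3 peptide; top concentration of the series differs between compounds; nearly all actives have a fitted effect of over 55% in size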
Procedure, shortened: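 50 nM MPP8 + 50 nM b-H3K9me3 peptide, PBS pH 7.4/0.01% Tween-20, 30 min RT; + cpd 30 min RT; + AlphaScreen donor/Ni-chelate acceptor beads 10 ug/mL final, 30 min dark; luminescence read.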

[18] = target: Transient receptor potential cation channel subfamily V member 1 (Homo sapiens) (UniProt Q8NER1); test: HTS Assay for Compounds that Act as Enhancers of the Vanilloid Receptor 1 (AID 488979)
Procedure, shortened: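 TRPV1-expressing cells loaded with Fluo-8 calcium dye; compounds added and calcium influx read kinetically for 3 min (agonist phase), then capsaicin at EC20 added and read 2 min more for enhancement. Fluorescence ex 480/em 520 nm.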

[19] = target: Thyrotropin receptor (Homo sapiens) (UniProt P16473); test: qHTS Assay for Antagonists of the Thyroid Stimulating Hormone Receptor (AID 488980); also: series mostly up to about 58 µM
Procedure, shortened: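 Readout is cAMP by HTRF competition between cellular cAMP and cAMP-d2 for a cryptate-labelled antibody. Antagonism was assessed in TSHR-transfected HEK293 cells stimulated with 4 nM TSH (EC80, final) in the presence of RO 20-1724.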

[20] = target: Galactokinase (Homo sapiens) (UniProt P51570); test: qHTS Validation Assay for Inhibitors of Human Galactokinase (GALK) (AID 493189)
Procedure, shortened: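 5 nM GALK / 100 uM galactose / 35 uM ATP, 20 mM HEPES pH8.0, 5 mM MgCl2, 60 mM NaCl, 1 mM DTT, 0.01% BSA (final). RT 1 h; Kinase-Glo Plus luminescence.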

[21] = Validation screen for small molecules that induce DNA re-replication in SW480 colon adenocarcinoma cells (AID 504364)
Procedure, shortened: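 SW480 cells seeded at 250 per well were exposed to compound or DMSO for 48 hr at 37 C, 5% CO2, then stained with Hoechst for 40 min. DNA content per nucleus was imaged (405 nm ex, 500-530 nm em).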

[22] = target: DNA dC->dU-editing enzyme APOBEC-3G (Homo sapiens) (UniProt Q9HC16); test: qHTS for inhibitors of Vif-A3G interactions: Validation (AID 588379)
Procedure, shortened: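 HeLa cells stably expressing Vif and A3G-eYFP, 700 cells/well, incubated overnight at 37 deg C, then exposed to compound overnight at 37 deg C. Inhibition of Vif-mediated degradation read as increased yellow fluorescence (Ex 488/Em 500-530) by laser-scanning cytometry.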

[23] = tested on: Zika virus NS2B-NS3 protease; test: Primary screen GU AMC qHTS for Zika virus inhibitors (AID 1347154); also: nearly all actives have a fitted effect of over 70% in size
Procedure, shortened: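 Unlinked Zika NS2B hydrophilic domain/NS3 protease domain noncovalent complex (25 nM final) in 10 mM Tris-HCl pH 8.0, 0.01% Tween 20, with AMC peptide substrate. Fluorescence (ex 340, em 450 nm) change over 15 min, room temperature; percent inhibition fitted to 4-parameter Hill equation.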

[24] = Primary qHTS for small molecule stabilizers of the endoplasmic reticulum resident proteome: Secreted ER Calcium Modulated Protein (SERCaMP) assay (AID 1508630)
Procedure, shortened: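 GLuc-SERCaMP-expressing SH-SY5Y cells, pretreated 16 h with compound, are challenged with thapsigargin to empty ER calcium stores; after 4 h, coelenterazine is added directly to the medium and luminescence is imaged.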

DNA repair nuclease/redox regulator APEX1 (Homo sapiens), sequence (P27695 whole entry, looked up): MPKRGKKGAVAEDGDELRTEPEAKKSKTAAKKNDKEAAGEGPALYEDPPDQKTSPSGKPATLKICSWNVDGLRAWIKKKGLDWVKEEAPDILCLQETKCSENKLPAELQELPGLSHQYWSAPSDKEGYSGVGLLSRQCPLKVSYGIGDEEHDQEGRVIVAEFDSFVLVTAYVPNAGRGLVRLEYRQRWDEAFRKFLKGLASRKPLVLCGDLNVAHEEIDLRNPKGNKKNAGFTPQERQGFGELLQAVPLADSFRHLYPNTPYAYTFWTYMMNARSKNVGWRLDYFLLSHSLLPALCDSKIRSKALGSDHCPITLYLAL
DNA dC->dU-editing enzyme APOBEC-3G (Homo sapiens), sequence (Q9HC16 whole entry, looked up): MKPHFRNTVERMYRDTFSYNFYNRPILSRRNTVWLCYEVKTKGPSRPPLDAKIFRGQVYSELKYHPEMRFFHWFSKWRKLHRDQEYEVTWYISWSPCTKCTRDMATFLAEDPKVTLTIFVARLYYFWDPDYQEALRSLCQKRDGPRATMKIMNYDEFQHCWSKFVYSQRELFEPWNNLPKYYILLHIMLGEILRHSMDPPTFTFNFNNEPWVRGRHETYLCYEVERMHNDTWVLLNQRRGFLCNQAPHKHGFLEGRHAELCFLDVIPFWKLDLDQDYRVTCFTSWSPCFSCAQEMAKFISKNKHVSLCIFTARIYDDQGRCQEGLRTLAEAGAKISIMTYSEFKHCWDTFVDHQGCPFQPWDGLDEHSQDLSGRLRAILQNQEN
Galactokinase (Homo sapiens), sequence (P51570 whole entry, looked up): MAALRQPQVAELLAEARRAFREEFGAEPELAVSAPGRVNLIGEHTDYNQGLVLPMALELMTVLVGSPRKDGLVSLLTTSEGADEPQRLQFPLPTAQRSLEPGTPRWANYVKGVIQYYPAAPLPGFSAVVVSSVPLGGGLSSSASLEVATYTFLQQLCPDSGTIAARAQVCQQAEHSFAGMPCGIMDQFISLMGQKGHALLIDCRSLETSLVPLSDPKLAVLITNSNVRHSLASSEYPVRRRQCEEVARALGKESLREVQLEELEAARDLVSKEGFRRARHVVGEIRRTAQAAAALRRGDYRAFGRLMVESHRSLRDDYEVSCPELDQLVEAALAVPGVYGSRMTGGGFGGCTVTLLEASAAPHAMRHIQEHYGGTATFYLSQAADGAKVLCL
ATP-dependent DNA helicase Q1 (Homo sapiens), sequence (P46063 whole entry, looked up): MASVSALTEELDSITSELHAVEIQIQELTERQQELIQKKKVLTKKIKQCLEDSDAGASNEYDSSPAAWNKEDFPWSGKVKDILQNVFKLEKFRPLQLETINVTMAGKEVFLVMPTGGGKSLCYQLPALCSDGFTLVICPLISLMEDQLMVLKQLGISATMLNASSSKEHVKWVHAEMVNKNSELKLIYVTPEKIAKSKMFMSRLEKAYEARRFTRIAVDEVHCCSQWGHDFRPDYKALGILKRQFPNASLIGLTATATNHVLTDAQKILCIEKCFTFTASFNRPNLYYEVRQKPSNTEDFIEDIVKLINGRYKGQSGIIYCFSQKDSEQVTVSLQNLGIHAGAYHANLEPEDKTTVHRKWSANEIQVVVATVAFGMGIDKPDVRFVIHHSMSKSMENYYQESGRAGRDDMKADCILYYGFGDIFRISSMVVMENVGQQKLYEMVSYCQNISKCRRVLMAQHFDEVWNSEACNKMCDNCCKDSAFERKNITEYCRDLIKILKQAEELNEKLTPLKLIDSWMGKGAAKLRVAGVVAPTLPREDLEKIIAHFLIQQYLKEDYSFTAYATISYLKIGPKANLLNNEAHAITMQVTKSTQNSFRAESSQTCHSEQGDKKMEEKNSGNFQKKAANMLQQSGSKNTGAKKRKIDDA
M-phase phosphoprotein 8 (Homo sapiens), sequence (Q99549 whole entry, looked up): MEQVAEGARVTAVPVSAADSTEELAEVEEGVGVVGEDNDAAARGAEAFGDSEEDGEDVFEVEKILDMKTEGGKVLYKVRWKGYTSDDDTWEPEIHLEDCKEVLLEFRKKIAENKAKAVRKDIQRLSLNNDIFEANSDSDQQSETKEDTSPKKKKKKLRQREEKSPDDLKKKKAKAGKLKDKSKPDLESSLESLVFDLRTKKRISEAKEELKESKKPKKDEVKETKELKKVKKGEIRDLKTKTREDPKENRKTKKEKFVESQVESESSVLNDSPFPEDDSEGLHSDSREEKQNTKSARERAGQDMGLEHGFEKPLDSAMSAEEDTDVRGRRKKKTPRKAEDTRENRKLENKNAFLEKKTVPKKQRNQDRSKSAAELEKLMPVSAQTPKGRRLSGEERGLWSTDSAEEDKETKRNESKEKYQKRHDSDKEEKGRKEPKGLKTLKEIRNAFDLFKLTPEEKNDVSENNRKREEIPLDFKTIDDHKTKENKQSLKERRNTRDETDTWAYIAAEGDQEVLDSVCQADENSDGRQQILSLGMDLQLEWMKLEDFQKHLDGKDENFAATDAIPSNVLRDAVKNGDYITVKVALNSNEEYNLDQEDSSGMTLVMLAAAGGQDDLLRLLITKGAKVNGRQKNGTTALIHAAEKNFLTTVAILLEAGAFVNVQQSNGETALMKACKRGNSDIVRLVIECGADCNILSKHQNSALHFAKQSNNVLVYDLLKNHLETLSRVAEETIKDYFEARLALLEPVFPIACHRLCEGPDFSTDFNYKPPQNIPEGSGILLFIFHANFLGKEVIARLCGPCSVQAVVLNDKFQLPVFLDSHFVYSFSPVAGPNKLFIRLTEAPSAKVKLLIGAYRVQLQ
Thyrotropin receptor (Homo sapiens), sequence (P16473 whole entry, looked up): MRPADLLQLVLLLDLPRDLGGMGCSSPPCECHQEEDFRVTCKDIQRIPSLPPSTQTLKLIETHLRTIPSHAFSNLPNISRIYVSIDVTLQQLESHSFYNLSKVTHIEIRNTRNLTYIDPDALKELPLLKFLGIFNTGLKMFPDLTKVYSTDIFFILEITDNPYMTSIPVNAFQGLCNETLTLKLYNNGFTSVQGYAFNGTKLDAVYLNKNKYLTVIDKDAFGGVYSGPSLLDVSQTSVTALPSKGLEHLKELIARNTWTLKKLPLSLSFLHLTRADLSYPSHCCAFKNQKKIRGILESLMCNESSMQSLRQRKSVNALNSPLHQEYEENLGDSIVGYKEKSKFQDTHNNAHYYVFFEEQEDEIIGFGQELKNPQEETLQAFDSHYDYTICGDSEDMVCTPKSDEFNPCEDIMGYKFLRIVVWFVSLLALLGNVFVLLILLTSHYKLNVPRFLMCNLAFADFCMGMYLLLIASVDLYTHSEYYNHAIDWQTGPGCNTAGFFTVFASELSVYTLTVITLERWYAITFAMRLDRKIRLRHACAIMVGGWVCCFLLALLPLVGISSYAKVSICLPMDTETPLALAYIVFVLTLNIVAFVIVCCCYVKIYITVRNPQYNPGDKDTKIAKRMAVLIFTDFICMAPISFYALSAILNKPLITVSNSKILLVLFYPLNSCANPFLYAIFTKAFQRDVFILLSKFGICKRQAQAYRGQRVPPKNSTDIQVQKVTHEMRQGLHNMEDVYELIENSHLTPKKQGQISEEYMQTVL
Transient receptor potential cation channel subfamily V member 1 (Homo sapiens), sequence (Q8NER1 whole entry, looked up): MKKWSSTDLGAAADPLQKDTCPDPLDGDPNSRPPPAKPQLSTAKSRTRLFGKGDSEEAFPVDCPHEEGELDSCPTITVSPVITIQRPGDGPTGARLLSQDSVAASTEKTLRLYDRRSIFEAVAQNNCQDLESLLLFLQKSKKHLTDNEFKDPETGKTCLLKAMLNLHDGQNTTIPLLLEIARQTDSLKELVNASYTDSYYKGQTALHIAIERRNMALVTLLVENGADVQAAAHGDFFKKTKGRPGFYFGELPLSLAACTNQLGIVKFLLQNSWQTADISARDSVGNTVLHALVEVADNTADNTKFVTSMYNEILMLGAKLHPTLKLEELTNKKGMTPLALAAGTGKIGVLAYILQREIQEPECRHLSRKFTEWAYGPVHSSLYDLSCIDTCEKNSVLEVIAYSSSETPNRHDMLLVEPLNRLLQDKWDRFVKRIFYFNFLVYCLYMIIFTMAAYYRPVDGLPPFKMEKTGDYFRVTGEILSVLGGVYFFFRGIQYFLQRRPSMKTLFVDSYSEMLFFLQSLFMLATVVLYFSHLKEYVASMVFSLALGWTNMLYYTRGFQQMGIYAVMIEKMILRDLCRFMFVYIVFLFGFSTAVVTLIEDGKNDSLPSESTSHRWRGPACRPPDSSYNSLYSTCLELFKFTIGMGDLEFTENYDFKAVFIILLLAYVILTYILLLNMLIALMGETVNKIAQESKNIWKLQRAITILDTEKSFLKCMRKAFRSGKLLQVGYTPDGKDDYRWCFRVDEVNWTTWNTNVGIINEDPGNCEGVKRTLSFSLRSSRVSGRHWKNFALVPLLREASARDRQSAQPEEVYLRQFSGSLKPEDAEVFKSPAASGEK
Ferritin light chain (Equus caballus), sequence (P02791 2-175 limits assumed): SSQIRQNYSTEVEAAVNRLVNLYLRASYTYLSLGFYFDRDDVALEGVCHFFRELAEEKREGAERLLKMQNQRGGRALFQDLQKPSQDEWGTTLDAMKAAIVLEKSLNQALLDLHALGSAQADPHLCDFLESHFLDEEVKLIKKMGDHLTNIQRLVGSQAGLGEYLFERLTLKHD

In the case of `O=C(O)c1cc(=O)c2ccc(Cl)cc2[nH]1`, the max response [1] is reported as 22.6% and 6.02%, the Potency [2] is reported as “inactive” and the Potency [3] is reported as “inactive”. The Potency [4] was “inactive”, the Potency [5] was “inactive” and the Potency [6] was “inactive”. The Potency [7] was “inactive”, the Potency [8] was “inactive” and the Potency [9] was “inactive”. The Potency [10] was “inactive”, the outcome [11] was “inactive” and the outcome [12] was “inactive”. For the same compound, the Potency [13] was “inactive”, the Potency [14] was “inactive” and the Potency [15] was “inactive”. For the same compound, the Potency [16] was “inactive”, the Potency [17] was “inactive” and the outcome [18] was “inactive”. For the same compound, the outcome [19] was “inactive”, the outcome [20] was “inactive” and the outcome [21] was “inactive”. For the same compound, the Potency [22] was “inactive”, the Potency [23] was “inactive” and the Potency [24] was “inactive”.
